The panel holds about 83,000 compounds, 20% with a hit somewhere; the sample as a whole holds those more often.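 In brief: 96-well plates, 48 h treatment, single concentration, percent growth endpoint.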 Values without a mark were called inactive. Active and inactive are the calls of the source. Rule for the calls: active = growth percent below 10; inactive = the rest.

Among the test systems are DU-145 prostate; MALME-3M melanoma; MDA-MB-231 breast; RXF 393 renal; SF-268 CNS; SF-295 CNS; SF-539 CNS; UACC-257 melanoma; M14 melanoma; HCT-15 colon; HT29 colon; SNB-75 CNS; SNB-19 CNS; U251 CNS; PC-3 prostate; SK-MEL-5 melanoma; UACC-62 melanoma; LOX IMVI melanoma; SK-MEL-28 melanoma.
Assay in all cases: NCI-60 one-dose screen, 48 h (100 = growth as untreated, 0 = no growth, -100 = all killed)
What all share (conditions): 10 µM unless noted

Consider `C=C1C(=O)O[C@H]2[C@H]1CC/C(COC(=O)c1ccc(Br)cc1)=C\CC[C@@]1(C)O[C@@H]21`, for which the growth in the assay on DU-145 prostate was -33.7% (active); in the assay on MALME-3M melanoma it was -54.1% (active); in the assay on MDA-MB-231 breast it was -56% (active); with RXF 393 renal, -86% (active); in the assay on SF-268 CNS, 24.6%; in the assay with SF-295 CNS, 63.7%. Also, the growth in the assay with SF-539 CNS was -76.3% (active); in the assay on UACC-257 melanoma it was 50.3%; in the assay on M14 melanoma, -22.8% (active); in the assay on HCT-15 colon, -26.3% (active); with HT29 colon, -51.8% (active); in the assay on SNB-75 CNS it was 56%. The growth in the assay with SNB-19 CNS is 24%; in the assay on U251 CNS, 4.28% (active); in the assay on PC-3 prostate, 20.3%; in the assay on SK-MEL-5 melanoma, 8.33% (active); in the assay on UACC-62 melanoma it was -52.4% (active); in the assay with LOX IMVI melanoma, -94.6% (active). Also, in the assay with SK-MEL-28 melanoma, the growth was -27% (active).

As for `N#CC1=C(N)Oc2c(ccc3ccccc23)C1c1cc(=O)oc2ccc(Cl)cc12` (stereo not drawn), the growth in the assay with DU-145 prostate was 19.4%; with MALME-3M melanoma it was 77.8%; with MDA-MB-231 breast it was 50%; in the assay with RXF 393 renal, 7.4% (active); in the assay with SF-268 CNS it was 56.1%; in the assay on SF-295 CNS it was 14.1%. Further, the growth was 3.16% (active) with SF-539 CNS; 73.5% with UACC-257 melanoma; 3.47% (active) in the assay on M14 melanoma; 25.8% in the assay on HCT-15 colon; 6.85% (active) with HT29 colon; 20.2% in the assay with SNB-75 CNS. Also, the growth is 33.4% in the assay on SNB-19 CNS; 24.4% with U251 CNS; 18.2% in the assay with PC-3 prostate; 28.3% in the assay on SK-MEL-5 melanoma; 36.5% in the assay with UACC-62 melanoma; 42% in the assay with LOX IMVI melanoma. For the same molecule, in the assay on SK-MEL-28 melanoma, the growth was 62.9%.

Consider `S=c1[nH]nc(Cn2c3ccccc3c3ccncc32)o1`, for which the growth is 108% in the assay on DU-145 prostate; 100% in the assay with MALME-3M melanoma; 100% in the assay with MDA-MB-231 breast; 112% in the assay on RXF 393 renal; 103% in the assay with SF-268 CNS; 108% in the assay on SF-295 CNS. The growth was 101% in the assay with SF-539 CNS; 89.7% in the assay with UACC-257 melanoma; 101% in the assay on M14 melanoma; 110% in the assay on HCT-15 colon; 94.6% in the assay with HT29 colon; 102% with SNB-75 CNS. Also, the growth is 98.6% with SNB-19 CNS; 94.8% in the assay on U251 CNS; 99.4% with PC-3 prostate; 102% in the assay with SK-MEL-5 melanoma; 93.3% in the assay on UACC-62 melanoma; 97.8% with LOX IMVI melanoma. In the assay with SK-MEL-28 melanoma, the growth is 101%.

Consider `O=C(c1ccccc1)[C@H]1[C@@H]2CCCN2[C@]2(C(=O)Nc3ccc(F)cc32)[C@]12C(=O)Nc1ccccc12`, for which the growth was 94% in the assay with DU-145 prostate; 125% in the assay on MALME-3M melanoma; 75.5% in the assay with MDA-MB-231 breast; 81.9% in the assay on RXF 393 renal; 90.2% in the assay with SF-268 CNS; 97.6% in the assay on SF-295 CNS. Moreover, the growth was 90.1% with SF-539 CNS; 83.3% with UACC-257 melanoma; 85.2% in the assay on M14 melanoma; 86.9% with HCT-15 colon; 89.8% in the assay with HT29 colon; 83.2% with SNB-75 CNS. In addition, the growth in the assay with SNB-19 CNS was 90.8%; in the assay on U251 CNS, 80.5%; in the assay with PC-3 prostate, 65.7%; in the assay on SK-MEL-5 melanoma it was 83.6%; in the assay on UACC-62 melanoma, 70.7%; in the assay on LOX IMVI melanoma, 91.3%. In the assay with SK-MEL-28 melanoma, the growth was 92.8%.

In the case of `Nc1nc(Cl)c2c(C(F)(F)F)cn(CC3CCNCC3)c2n1`, the growth in the assay on DU-145 prostate is 109%; in the assay with MALME-3M melanoma it was 101%; with MDA-MB-231 breast it was 54.2%; in the assay with RXF 393 renal it was 52.9%; with SF-268 CNS, 96.2%; in the assay with SF-295 CNS, 105%. The growth with SF-539 CNS was 107%; with UACC-257 melanoma, 83.8%; with M14 melanoma it was 57.3%; in the assay on HCT-15 colon, 35.6%; with HT29 colon, 19.7%; with SNB-75 CNS, 97.6%. Moreover, the growth is 61.5% in the assay with SNB-19 CNS; 45% in the assay on U251 CNS; 93.2% in the assay with PC-3 prostate; 94.9% in the assay on SK-MEL-5 melanoma; 86.8% in the assay with UACC-62 melanoma; -12.9% (active) in the assay with LOX IMVI melanoma. Besides, the growth with SK-MEL-28 melanoma is 83.6%.

As to `C=C1C(=O)O[C@H]2[C@H]1CC/C(CNC(=O)/C1=C/CC[C@@]3(C)O[C@H]3[C@H]3OC(=O)C(=C)[C@@H]3CC1)=C\CC[C@@]1(C)O[C@@H]21`, the growth in the assay with DU-145 prostate is 105%; with MALME-3M melanoma it was 104%; in the assay on MDA-MB-231 breast it was 102%; with RXF 393 renal, 99.3%; with SF-268 CNS, 98.5%; with SF-295 CNS, 97.6%. Further, the growth is 95.6% in the assay on SF-539 CNS; 79.9% with UACC-257 melanoma; 95.2% in the assay on M14 melanoma; 93.7% in the assay with HCT-15 colon; 95.4% with HT29 colon; 86.3% in the assay with SNB-75 CNS. The growth in the assay with SNB-19 CNS was 97.6%; in the assay with U251 CNS, 94.2%; with PC-3 prostate, 99%; in the assay with SK-MEL-5 melanoma it was 97.2%; in the assay on UACC-62 melanoma, 85.1%; in the assay with LOX IMVI melanoma it was 88.2%. The growth in the assay on SK-MEL-28 melanoma is 96.2%.

For `O=C(Cn1c2ccccc2c2ccncc21)N/N=C\c1ccc2ccccc2c1`, the growth is 9.11% (active) in the assay with DU-145 prostate; 3.45% (active) in the assay with MALME-3M melanoma; 5.36% (active) in the assay with MDA-MB-231 breast; 1.74% (active) with RXF 393 renal; 41.6% with SF-268 CNS; 28.7% in the assay with SF-295 CNS. Further, the growth in the assay on SF-539 CNS is 27.6%; with UACC-257 melanoma, 59.7%; in the assay with M14 melanoma, 30.9%; in the assay with HCT-15 colon, 23.8%; in the assay with HT29 colon, -8.93% (active); in the assay with SNB-75 CNS, 3.82% (active). For the same molecule, the growth with SNB-19 CNS was 40.5%; with U251 CNS it was -25.9% (active); in the assay with PC-3 prostate, 13.8%; with SK-MEL-5 melanoma it was 15.4%; in the assay with UACC-62 melanoma, 7.54% (active); in the assay on LOX IMVI melanoma it was 19.4%. Also, the growth with SK-MEL-28 melanoma was 58.3%.

The record behind these values is PubChem BioAssay (NCI).
